This is part of a sample that, as a whole, favours compounds with a hit. Of some 83,000 tested, about 20% had one in any assay.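 Method: cells in 96-well plates; compound added at one concentration; 48 h incubation; percent growth measured; values under 10 scored active.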 Activity calls are given as the source filed them.
Key:
Experiment in all cases: NCI-60 one-dose screen, 48 h (100 = growth as untreated, 0 = no growth, -100 = all killed)
Conditions in all cases: 10 µM unless noted
SR leukemia = test system: SR leukemia
RPMI-8226 leukemia = test system: RPMI-8226 leukemia
OVCAR-8 ovarian = test system: OVCAR-8 ovarian
OVCAR-4 ovarian = test system: OVCAR-4 ovarian
SK-OV-3 ovarian = test system: SK-OV-3 ovarian
IGROV1 ovarian = test system: IGROV1 ovarian
OVCAR-3 ovarian = test system: OVCAR-3 ovarian
HS 578T breast = test system: HS 578T breast
NCI/ADR-RES ovarian = test system: NCI/ADR-RES ovarian
OVCAR-5 ovarian = test system: OVCAR-5 ovarian

Measured: growth

Cc1ccc(-c2cc(-c3ccc(Cl)cc3)nc(NC(=O)c3cccnc3)n2)cc1
inactive: SR leukemia 89.1% | RPMI-8226 leukemia 86.3% | OVCAR-8 ovarian 103% | OVCAR-4 ovarian 100% | SK-OV-3 ovarian 109% | IGROV1 ovarian 102% | OVCAR-3 ovarian 115% | HS 578T breast 103% | NCI/ADR-RES ovarian 104%

O=C1N[C@@H]2NC(=[N+]3CCOCC3)N[C@@H]2N1
inactive: SR leukemia 111% | RPMI-8226 leukemia 106% | OVCAR-8 ovarian 105% | OVCAR-4 ovarian 107% | SK-OV-3 ovarian 104% | IGROV1 ovarian 104% | OVCAR-3 ovarian 117% | HS 578T breast 98.2% | NCI/ADR-RES ovarian 102%

C=CCn1cc(-c2nc3ccccc3s2)c2cc(-c3ccc4c5c(cccc35)C(=O)N(N)C4=O)ccc21
inactive: SR leukemia 89.7% | RPMI-8226 leukemia 99.3% | OVCAR-8 ovarian 102% | OVCAR-4 ovarian 97.8% | SK-OV-3 ovarian 95.3% | IGROV1 ovarian 69.8% | OVCAR-3 ovarian 100% | HS 578T breast 103% | NCI/ADR-RES ovarian 96.5%

N#Cc1c(-c2ccccc2)cc(-c2ccccc2)n(CCCCCC(=O)Nc2ccccc2N)c1=O
inactive: SR leukemia 18.5% | OVCAR-8 ovarian 58.8% | OVCAR-4 ovarian 65.9% | SK-OV-3 ovarian 90.4% | IGROV1 ovarian 45.9% | OVCAR-3 ovarian 59.2% | HS 578T breast 76.2% | NCI/ADR-RES ovarian 49%
active: RPMI-8226 leukemia -19.2%

CCOc1nc(-c2ccccc2)cc2c(O)c(C(=O)NN)[nH]c(=O)c12
inactive: SR leukemia 90.8% | RPMI-8226 leukemia 103% | OVCAR-8 ovarian 109% | OVCAR-4 ovarian 100% | SK-OV-3 ovarian 113% | IGROV1 ovarian 55.2% | OVCAR-3 ovarian 79% | HS 578T breast 87.6% | NCI/ADR-RES ovarian 87.9%

COc1cccc(/C=C/C(=O)c2cc3c(N)c(C(=O)Nc4ccccc4)sc3nc2C)c1
inactive: SR leukemia 10.8% | OVCAR-4 ovarian 61.5% | SK-OV-3 ovarian 94.6% | HS 578T breast 24.6%
active: RPMI-8226 leukemia -18.7% | OVCAR-8 ovarian 3.31% | IGROV1 ovarian 2.44% | OVCAR-3 ovarian -26.5% | NCI/ADR-RES ovarian -10.5%

CNC(=O)c1c(NC(=O)c2ccc(C(F)(F)F)cc2)sc2c1CCC(=O)C2
active: SR leukemia 3.07% | RPMI-8226 leukemia -27% | OVCAR-4 ovarian -81.5% | SK-OV-3 ovarian 0.374% | IGROV1 ovarian -4.58% | OVCAR-3 ovarian -6.89% | NCI/ADR-RES ovarian -4.29%
inactive: OVCAR-8 ovarian 14% | HS 578T breast 12.2%

C=C(C)[C@@H]1CC[C@]2(C(=O)N3CCN(C)CC3)CC[C@]3(C)[C@H](CC[C@@H]4[C@@]5(C)CC(=C/c6ccncc6)/C(=N/O)C(C)(C)[C@@H]5CC[C@]43C)[C@@H]12
active: SR leukemia 3.4%
inactive: RPMI-8226 leukemia 46.7% | OVCAR-8 ovarian 85.1% | OVCAR-4 ovarian 69.2% | SK-OV-3 ovarian 98.7% | IGROV1 ovarian 65.1% | OVCAR-3 ovarian 75.2% | HS 578T breast 87.5% | NCI/ADR-RES ovarian 78.8%

N#CC1C=CN(CC(N)=O)c2ccc3cccnc3c21 (centres undefined)
inactive: SR leukemia 85.1% | RPMI-8226 leukemia 90% | OVCAR-8 ovarian 98.1% | OVCAR-5 ovarian 98.9% | OVCAR-4 ovarian 98.6% | SK-OV-3 ovarian 97.1% | HS 578T breast 96.2% | NCI/ADR-RES ovarian 105%

Cn1cc(-c2nc(-c3c[nH]c4ccncc34)cs2)c2ccccc21
active: SR leukemia -9.5% | RPMI-8226 leukemia -29%
inactive: OVCAR-8 ovarian 49.4% | OVCAR-5 ovarian 71.8% | OVCAR-4 ovarian 52.1% | SK-OV-3 ovarian 77.3% | HS 578T breast 90.1% | NCI/ADR-RES ovarian 86.4%

Cc1ccc(NC(=S)NNC(=S)NNc2ccccc2)cc1C
inactive: SR leukemia 56.8% | RPMI-8226 leukemia 78.9% | OVCAR-8 ovarian 98.2% | OVCAR-4 ovarian 114% | SK-OV-3 ovarian 104% | IGROV1 ovarian 98.5% | OVCAR-3 ovarian 73.9% | HS 578T breast 94.4% | NCI/ADR-RES ovarian 110%

O=C(CCCCCCN1CC(=O)N2[C@H](c3cc(Br)cs3)c3[nH]c4ccccc4c3C[C@H]2C1=O)NO
inactive: SR leukemia 17.2% | RPMI-8226 leukemia 11.8% | OVCAR-8 ovarian 28% | OVCAR-4 ovarian 63% | SK-OV-3 ovarian 61.9% | IGROV1 ovarian 40.7% | OVCAR-3 ovarian 38.4% | HS 578T breast 44.8% | NCI/ADR-RES ovarian 78.9%

CC(C)(C)c1cc(-c2nc3ccc(N4CCN(S(C)(=O)=O)CC4)cc3[nH]2)cc(C(C)(C)C)c1O
inactive: SR leukemia 56.2% | RPMI-8226 leukemia 79.5% | OVCAR-8 ovarian 78.9% | OVCAR-4 ovarian 88.6% | SK-OV-3 ovarian 79.5% | IGROV1 ovarian 96.4% | OVCAR-3 ovarian 98.8% | HS 578T breast 86.4% | NCI/ADR-RES ovarian 93.1%

CCOC(=O)CNP(=O)(OC[C@@H](Cc1ccccc1)NC(=O)c1cc2ccccc2s1)Oc1ccccc1 (some centres undefined)
inactive: SR leukemia 23.9% | RPMI-8226 leukemia 79.6% | OVCAR-8 ovarian 89.1% | OVCAR-4 ovarian 88.4% | SK-OV-3 ovarian 91.2% | IGROV1 ovarian 79.9% | OVCAR-3 ovarian 79.9% | HS 578T breast 76.5% | NCI/ADR-RES ovarian 51.4%

COc1ccc2c3c([nH]c2c1)C(=O)c1nc(C)ccc1C3=O
active: OVCAR-3 ovarian -13.9%
inactive: SR leukemia 37.4% | RPMI-8226 leukemia 45.4% | OVCAR-8 ovarian 48.5% | OVCAR-4 ovarian 25.7% | SK-OV-3 ovarian 76.3% | HS 578T breast 84.9% | NCI/ADR-RES ovarian 44.3%

O=C(O)c1[nH]c(=O)[nH]c(=O)c1[N+](=O)[O-]
inactive: SR leukemia 70.9% | RPMI-8226 leukemia 112% | OVCAR-8 ovarian 101% | OVCAR-4 ovarian 122% | SK-OV-3 ovarian 116% | IGROV1 ovarian 133% | OVCAR-3 ovarian 134% | HS 578T breast 106% | NCI/ADR-RES ovarian 103%

O=c1oc2ccccc2cc1C1=NN=C(SCc2ccccc2)SC1
inactive: SR leukemia 89.4% | RPMI-8226 leukemia 98.7% | OVCAR-8 ovarian 101% | OVCAR-4 ovarian 88.9% | SK-OV-3 ovarian 97.8% | IGROV1 ovarian 101% | OVCAR-3 ovarian 103% | HS 578T breast 103% | NCI/ADR-RES ovarian 105%

CCOC(=O)c1nc(Nc2ccc(NC(=O)Nc3ccc(F)cc3)cc2)c2ccccc2n1
inactive: SR leukemia 90.2% | RPMI-8226 leukemia 109% | OVCAR-8 ovarian 106% | OVCAR-4 ovarian 114% | SK-OV-3 ovarian 100% | IGROV1 ovarian 102% | OVCAR-3 ovarian 102% | HS 578T breast 99.9% | NCI/ADR-RES ovarian 92.7%

O=C(CCCCC1CCSS1)Nc1ncnc2n[nH]c(-c3ccc(Oc4ccccc4)cc3)c12 (centres undefined)
inactive: SR leukemia 32.9% | RPMI-8226 leukemia 85.4% | OVCAR-8 ovarian 100% | OVCAR-4 ovarian 108% | SK-OV-3 ovarian 123% | IGROV1 ovarian 93.5% | OVCAR-3 ovarian 116% | HS 578T breast 117% | NCI/ADR-RES ovarian 89%

COc1ccc(C(=O)Nc2ncc(Cc3cccc(Cl)c3)s2)cc1OC
inactive: SR leukemia 17% | RPMI-8226 leukemia 21.3% | OVCAR-8 ovarian 35.6% | OVCAR-4 ovarian 60.2% | SK-OV-3 ovarian 34.9% | IGROV1 ovarian 40.2% | HS 578T breast 30.9% | NCI/ADR-RES ovarian 20.9%

CNC(=O)c1cc(Oc2ccc3nc(NC(C)=O)sc3c2)ccn1
inactive: SR leukemia 85.4% | RPMI-8226 leukemia 93.8% | OVCAR-8 ovarian 99.9% | OVCAR-4 ovarian 95.9% | SK-OV-3 ovarian 107% | IGROV1 ovarian 104% | OVCAR-3 ovarian 105% | HS 578T breast 107% | NCI/ADR-RES ovarian 98.1%

CC1(C)c2[nH]c3ccccc3c2C[C@]2(C)[C@H]3CC=C4[C@@H]5C[C@@](C)(C(N)=O)CC[C@]5(C)CC[C@@]4(C)[C@]3(C)CC[C@@H]12
inactive: SR leukemia 34.3% | OVCAR-8 ovarian 50.8% | OVCAR-5 ovarian 102% | OVCAR-4 ovarian 32.4% | SK-OV-3 ovarian 70.1% | IGROV1 ovarian 74.4% | OVCAR-3 ovarian 58.3% | HS 578T breast 91.5% | NCI/ADR-RES ovarian 67.5%

O=C(Nc1cccc([N+](=O)[O-])c1)c1cc2ccccc2cc1O
active: OVCAR-8 ovarian 9.47% | SK-OV-3 ovarian -82% | IGROV1 ovarian -2.54% | OVCAR-3 ovarian -9.94% | HS 578T breast 6.07% | NCI/ADR-RES ovarian -10.6%
inactive: SR leukemia 48.6% | OVCAR-5 ovarian 10.8% | OVCAR-4 ovarian 15.6%

CCC(=C(c1ccc(OCCN2CCCC2)cc1)c1ccc(OCCN2CCCC2)cc1)c1ccc(Cl)cc1
active: SR leukemia -40.5% | OVCAR-8 ovarian -7.08% | OVCAR-4 ovarian -43.4% | IGROV1 ovarian -20.2% | OVCAR-3 ovarian -57.6% | HS 578T breast -47.4%
inactive: OVCAR-5 ovarian 19.5% | SK-OV-3 ovarian 84.8% | NCI/ADR-RES ovarian 10.5%

O=C(O)[C@@H]1c2ccccc2-c2ccccc2[C@H]1C(=O)O
inactive: SR leukemia 116% | OVCAR-8 ovarian 78.4% | OVCAR-5 ovarian 83.2% | OVCAR-4 ovarian 98% | SK-OV-3 ovarian 103% | IGROV1 ovarian 80.7% | OVCAR-3 ovarian 104% | HS 578T breast 94.3% | NCI/ADR-RES ovarian 95.4%

OCCOCCN(Cc1ccccn1)Cc1cc(I)cc(I)c1O
active: NCI/ADR-RES ovarian 6.52%
inactive: SR leukemia 87.8% | OVCAR-8 ovarian 85.7% | OVCAR-5 ovarian 92.5% | OVCAR-4 ovarian 93.9% | SK-OV-3 ovarian 107% | IGROV1 ovarian 77.9% | OVCAR-3 ovarian 90.2% | HS 578T breast 109%

COC(C(=O)[C@@H](O)[C@@H](C)O)[C@@H]1Cc2cc3cc(O[C@H]4C[C@@H](O[C@H]5C[C@@H](O)[C@H](O)C(C)O5)[C@H](O)C(C)O4)cc(O)c3c(O)c2C(=O)[C@H]1O[C@H]1C[C@@H](O[C@H]2C[C@@H](O[C@H]3C[C@@H](OC)[C@H](O)C(C)O3)[C@@H](O)C(C)O2)[C@H](O)C(C)O1 (some centres undefined)
inactive: SR leukemia 33.9% | OVCAR-8 ovarian 42.4% | OVCAR-5 ovarian 54.3% | OVCAR-4 ovarian 64.5% | SK-OV-3 ovarian 32.3% | IGROV1 ovarian 32.4% | OVCAR-3 ovarian 61% | HS 578T breast 46.2% | NCI/ADR-RES ovarian 97.5%

— PubChem BioAssay (NCI)
